# Measured values reported in PubChem BioAssay (NCI).
# This is part of a sample that, as a whole, favours compounds with a hit. Of some 83,000 tested, about 20% had one in any assay.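 Step 1: grow cells in 96-well plates. Step 2: add test compound at a single concentration. Step 3: incubate 48 h. Step 4: record percent growth.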 Values without a mark were called inactive. Calls of active or inactive are those of the source. How the source made its calls: active means growth percent below 10; inactive means the rest.
# Experiments:
# Test in all cases: NCI-60 one-dose screen, 48 h (100 = growth as untreated, 0 = no growth, -100 = all killed)
# Settings in all cases: 10 µM unless noted
# [1] = test system: NCI/ADR-RES ovarian
# [2] = test system: T-47D breast
# [3] = test system: MDA-MB-435 melanoma
# [4] = test system: SW-620 colon
# [5] = test system: MCF7 breast
# [6] = test system: HCT-116 colon
# [7] = test system: HCC-2998 colon
# [8] = test system: KM12 colon
# [9] = test system: BT-549 breast
SMILES,growth [1],growth [2],growth [3],growth [4],growth [5],growth [6],growth [7],growth [8],growth [9]
ClCCN(CCCl)c1ccc(-n2cnc3c(Cl)ncnc32)cc1,61%,41.1%,46.9%,-73.8% (active),25.7%,33.6%,82.6%,46.3%,–
C[C@@H]1CCC2[C@@H](C)[C@H](OC(=O)CCC(=O)NCCNC(=O)Cc3cc(=O)oc4cc(N(C)C)ccc34)O[C@@H]3O[C@]4(C)CC[C@@H]1C23OO4 (stereo partly specified),16.6%,41%,19.2%,25.3%,35.9%,10.1%,50.2%,22.2%,–
N/C(=N/N=C/c1ccncc1)N[N+](=O)[O-],104%,–,105%,106%,99.1%,102%,109%,100%,89.6%
COC(=O)[C@H](Cc1ccccc1)NC(=O)c1csc([C@@H](C[C@H](C(C)C)N(C)C(=O)[C@@H](NC(=O)[C@H]2CCCN2C)C2CC2)OC(C)=O)n1,53.3%,–,-31.2% (active),24.5%,20.4%,-2.44% (active),27.8%,12.6%,20.6%
COP(=S)(N1CC1)N1CC1,103%,–,105%,103%,102%,109%,105%,116%,118%
CCOP(=O)(NC[C@H]1O[C@](O)(CO)[C@@H](O)[C@@H]1O)OCC,100%,–,106%,104%,95.1%,95.6%,103%,99.3%,87.1%
CN(C)C(=O)Oc1ccccc1-c1ccccc1,102%,–,112%,109%,105%,111%,96.1%,103%,90.7%
O=[N+]([O-])c1ccc([Se]C2CCCCC2Cl)c([N+](=O)[O-])c1 (stereo unspecified),79%,–,55.3%,106%,91.4%,46.6%,98.8%,–,60.8%
O=[N+]([O-])c1c(Br)sc(Br)c1[N+](=O)[O-],-23.6% (active),-6.93% (active),17.5%,-77% (active),23.3%,-85.2% (active),68%,64.1%,–
CC[C@H](C)[C@H](NC(=O)C12C3C4C1C1C2C3C41NC)C(=O)N(C)[C@H](C[C@@H](OC(C)=O)c1nc(C(=O)N[C@@H](Cc2ccccc2)C[C@H](C)C(=O)OC)cs1)C(C)C (stereo partly specified),72.6%,–,-27.9% (active),21.6%,17.2%,4% (active),15.9%,15%,2.04% (active)
CNC(=O)Oc1ccc(C(C)(C)C)cc1OC(=O)NC,104%,98.9%,97%,–,93.9%,93%,103%,99.8%,–
CC(=O)OC1CCC2C3CCC4=C/C(=N/OC(=O)c5ccc(N(CCCl)CCCl)cc5)CCC4(C)C3CC(C)C12 (stereo unspecified),-13.2% (active),–,78.3%,83.4%,99.3%,54.6%,98.6%,73.6%,110%
CC12CCC(O)CC1=CCC1C2CCC2(C)C(O)CCC12 (stereo unspecified),110%,99.4%,104%,105%,116%,104%,–,105%,–
COC(=O)[C@@H](C)C[C@H](Cc1ccccc1)NC(=O)c1cccc([C@@H](C[C@H](C(C)C)N(C)C(=O)[C@@H](NC(=O)[C@H]2CCCCN2C)C(C)C)OC(C)=O)n1,14.6%,–,-32.2% (active),22%,21.3%,2.54% (active),2.68% (active),7.8% (active),-12.5% (active)
O=[N+]([O-])c1cc([N+](=O)[O-])c(Cl)cc1Cl,-45.1% (active),-35.3% (active),-66.5% (active),-77.1% (active),-57.9% (active),-98.8% (active),38%,-81.1% (active),–
CC(C)=CCC/C(C)=C/C=N\N=C(/N)N[N+](=O)[O-],102%,–,94%,106%,81.1%,91.1%,108%,95.7%,92.8%

SMILES,growth [1],growth [2],growth [3],growth [4],growth [5],growth [6],growth [7],growth [8],growth [9]
CCCCCC1(CCBr)C(=O)NC(=O)NC1=O,121%,106%,–,–,97.5%,106%,115%,109%,90.5%
CC[C@H](C)[C@@H]([C@@H](CC(=O)N1CCC[C@H]1[C@H](OC)[C@@H](C)C(=O)N[C@H](C)[C@@H](O)c1ccccc1)OC)N(C)C(=O)[C@@H](NC(=O)[C@@H](NC)C(C)C)C(C)C,-2.45% (active),–,2.42% (active),32.8%,15.3%,7.3% (active),9.29% (active),15.3%,6.48% (active)
COc1cc2c(cc1OCCCCCn1c(-c3ccco3)nc3ccccc31)N=C[C@@H]1CCCN1C2=O,11.2%,–,-48.1% (active),15%,13.4%,14.5%,-22.3% (active),2.44% (active),18%
O=[As](O)(O)c1ccccc1[As](=O)(O)O,104%,–,98.8%,112%,98%,107%,101%,105%,116%
Cc1cc(-c2nc3cc(F)ccc3[se]2)cc(F)c1N,98.7%,–,101%,90.7%,2.88% (active),71.2%,–,61.2%,84.4%
CCCCCCCCOC(=O)CCN1CC1,–,108%,105%,113%,102%,112%,110%,109%,107%
COc1cc([N+](=O)[O-])c2nc(C)ccc2c1[N+](=O)[O-],105%,–,71.3%,72.7%,69.1%,63.5%,107%,79.8%,97.4%
CC1=C(CCCOC(=O)[C@H](N)CC(C)C)C2=C(C)C3(CC3)[C@@](C)(O)C(=O)C2=C1,3.96% (active),–,69.8%,87.1%,37.8%,9.3% (active),0.215% (active),79.8%,-9.68% (active)
Cc1ccc(C(=O)NCCCOc2ccc(N3C(N)=NC(N)=NC3(C)C)cc2Cl)cc1S(=O)(=O)F,108%,–,73.1%,65.1%,75.4%,62.2%,89.8%,74.4%,64.8%
NC(N)=N/N=C\c1c[nH]c2ccc(Br)cc12,87%,–,98.1%,101%,75.4%,92%,–,94.9%,23.7%
CCCCCCCCCCCCCC[P+](CCCCCC)(CCCCCC)CCCCCC,-10.5% (active),–,-81% (active),–,–,-70.8% (active),-24.4% (active),–,–
O=C1CCC2(O)[C@@H]3Cc4ccc(O)c5c4[C@]2(CCN3Cc2ccoc2)C1O5 (stereo partly specified),–,98.1%,105%,102%,97.5%,88.1%,104%,98.2%,110%
Clc1cccc(NCOOC2(OOCNc3cccc(Cl)c3)CCCCC2)c1,–,62%,78.7%,98.8%,65.3%,61.2%,95.4%,51.4%,78%
OCCNC(Cc1ccccc1)c1ccc2c(c1)OCO2 (stereo unspecified),–,60%,108%,109%,92.9%,86.3%,99.3%,101%,81.2%
CC(C)(NC(=O)O[C@@H]1CN2CCC1CC2)c1csc(-c2ccc(F)cc2)n1,–,88.3%,99.1%,99.2%,90.3%,95.5%,102%,101%,101%
CC(=O)[O][Hg][c]1c(N)c(C)cc(C)c1F,74.6%,–,-60.5% (active),-19.5% (active),-5.09% (active),25.7%,93.7%,81.4%,-14% (active)
